Test results reported in the supplement of paper PMC10849652.
Of roughly 8,800 targets only a part is listed; those with a hit were picked by preference. About 0.5% of all pairs of compound and target were hits.

Key:
Experiment in all cases: log2 fold change, soluble protein after heating vs DMSO (PISA); higher = thermal stabilisation; K562 lysate, 10 uM; active = over 0.2 and 3.5 SD of the protein, either way, in both replicates (recomputed)
[1] = compound: CS(=O)(=O)CCNCc1ccc(-c2ccc3ncnc(Nc4ccc(OCc5cccc(F)c5)c(Cl)c4)c3c2)o1 [lapatinib]
Procedure, shortened: (§1)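 K562 pellets were dounce-homogenised in PBS pH 7.4 with 1 mM MgCl2, and the crude extract at 1 mg/mL protein was treated with 10 μM compound for 30 min. Aliquots were heated for 3 min across 48°C-58°C, pooled, and brought to 0.5% NP-40 at 4°C; soluble protein was the supernatant after 21,000xg for 90 min. Soluble protein was quantified by TMTpro 16plex LC-MS/MS with channel sums equalised, and reported as log2 fold change in thermal stability against DMSO controls, with values from duplicates.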

[2] = compound: CS(=O)(=O)N1CCN(Cc2cc3nc(-c4cccc5[nH]ncc45)nc(N4CCOCC4)c3s2)CC1 [pictilisib]
Procedure, shortened: as §1

[3] = compound: C[C@@H](Oc1cc(-c2cnn(C3CCNCC3)c2)cnc1N)c1c(Cl)ccc(F)c1Cl [crizotinib]
Procedure, shortened: as §1

[4] = compound: C[C@H](C1=CC=C(C=C1)C(=O)NC2=C3C=CNC3=NC=C2)N
Procedure, shortened: as §1

[5] = compound: C[C@H](Nc1ncnc2nc[nH]c12)c1cc2cccc(Cl)c2c(=O)n1-c1ccccc1 [duvelisib]
Procedure, shortened: as §1

[6] = compound: Cc1cc(Nc2cc(CN3CCOCC3)c3nc(C)c(Cc4ccc(Cl)cc4F)n3n2)n[nH]1 [gandotinib]
Procedure, shortened: as §1

[7] = compound: Cc1cc(Nc2cc(N3CCN(C)CC3)nc(Sc3ccc(NC(=O)C4CC4)cc3)n2)n[nH]1 [tozasertib]
Procedure, shortened: as §1

[8] = compound: Cc1ccc(-n2nc(C(C)(C)C)cc2NC(=O)Nc2ccc(OCCN3CCOCC3)c3ccccc23)cc1 [doramapimod]
Procedure, shortened: as §1

[9] = compound: Cc1ccc(NC(=O)c2ccc(CN3CC[C@H](N(C)C)C3)c(C(F)(F)F)c2)cc1Nc1nccc(-c2cncnc2)n1 [bafetinib]
Procedure, shortened: as §1

[10] = compound: Cc1cccc(CC(=O)N2CCc3c2ccc(-c2cn(C)c4ncnc(N)c24)c3F)n1
Procedure, shortened: as §1

Measured: log2 fold change

GABPB1 (UniProt Q06547)
inactive: [1] -0.042 | [2] -0.052 | [3] 0.021 | [4] 0.192 | [5] 0.018 | [6] -0.194 | [7] -0.004 | [8] 0.026 | [9] -0.071 | [10] -0.082

EEF1A1, A0A087WVQ9
inactive: [1] 0.028 | [2] -0.038 | [3] -0.02 | [4] 0.07 | [5] -0.021 | [6] 0.017 | [7] -0.08 | [8] -0.069 | [9] 0.068 | [10] -0.129

GAPVD1 isoform 6 (UniProt Q14C86)
inactive: [1] 0 | [2] -0.017 | [3] -0.023 | [4] 0.054 | [5] 0.011 | [6] -0.088 | [7] -0.002 | [8] 0.025 | [9] -0.022 | [10] -0.018

ESRRA (UniProt P11474)
inactive: [1] 0.026 | [2] -0.049 | [3] -0.025 | [5] 0.088 | [6] -0.115 | [7] 0.088 | [8] -0.028 | [9] 0.052 | [10] -0.149
active: [4] 0.444

GIPC3 (UniProt Q8TF64)
inactive: [1] 0.157 | [2] -0.055 | [3] -0.103 | [4] -0.033 | [5] 0.05 | [6] 0.124 | [7] -0.097 | [8] 0 | [9] -0.035 | [10] 0.083

FNBP1L (UniProt Q5T0N5)
inactive: [1] 0.005 | [2] 0 | [3] -0.039 | [4] -0.023 | [5] -0.115 | [6] 0.002 | [7] -0.003 | [8] 0.113 | [9] -0.089 | [10] -0.026

FOXJ3 (UniProt Q9UPW0)
inactive: [1] 0.039 | [2] -0.049 | [3] -0.053 | [4] 0.101 | [5] 0.035 | [6] -0.042 | [7] 0.021 | [8] 0 | [9] -0.139 | [10] -0.003

EIF3I (UniProt Q13347)
inactive: [1] -0.009 | [2] -0.015 | [3] -0.004 | [4] -0.003 | [5] -0.009 | [6] -0.022 | [7] 0.008 | [8] 0.029 | [9] -0.052 | [10] 0.01

EIF2AK2 (UniProt P19525)
inactive: [1] -0.003 | [2] 0.03 | [3] 0.12 | [4] -0.061 | [5] -0.036 | [6] -0.022 | [7] -0.009 | [8] 0.011 | [9] -0.036 | [10] 0.022

FANCD2 isoform 1 (UniProt Q9BXW9)
active: [10] 0.279
inactive: [1] -0.092 | [2] -0.037 | [3] -0.221 | [4] -0.086 | [5] -0.032 | [6] 0.132 | [7] -0.069 | [8] -0.023 | [9] -0.079

DYRK1A (UniProt Q13627)
inactive: [1] -0.024 | [2] -0.003 | [3] 0.018 | [4] 0.055 | [5] -0.021 | [6] -0.012 | [7] 0.03 | [8] -0.06 | [9] -0.028 | [10] -0.021

GIGYF2 (UniProt Q6Y7W6)
Chain of UniProt Q6Y7W6 (Q6Y7W6 whole entry, looked up): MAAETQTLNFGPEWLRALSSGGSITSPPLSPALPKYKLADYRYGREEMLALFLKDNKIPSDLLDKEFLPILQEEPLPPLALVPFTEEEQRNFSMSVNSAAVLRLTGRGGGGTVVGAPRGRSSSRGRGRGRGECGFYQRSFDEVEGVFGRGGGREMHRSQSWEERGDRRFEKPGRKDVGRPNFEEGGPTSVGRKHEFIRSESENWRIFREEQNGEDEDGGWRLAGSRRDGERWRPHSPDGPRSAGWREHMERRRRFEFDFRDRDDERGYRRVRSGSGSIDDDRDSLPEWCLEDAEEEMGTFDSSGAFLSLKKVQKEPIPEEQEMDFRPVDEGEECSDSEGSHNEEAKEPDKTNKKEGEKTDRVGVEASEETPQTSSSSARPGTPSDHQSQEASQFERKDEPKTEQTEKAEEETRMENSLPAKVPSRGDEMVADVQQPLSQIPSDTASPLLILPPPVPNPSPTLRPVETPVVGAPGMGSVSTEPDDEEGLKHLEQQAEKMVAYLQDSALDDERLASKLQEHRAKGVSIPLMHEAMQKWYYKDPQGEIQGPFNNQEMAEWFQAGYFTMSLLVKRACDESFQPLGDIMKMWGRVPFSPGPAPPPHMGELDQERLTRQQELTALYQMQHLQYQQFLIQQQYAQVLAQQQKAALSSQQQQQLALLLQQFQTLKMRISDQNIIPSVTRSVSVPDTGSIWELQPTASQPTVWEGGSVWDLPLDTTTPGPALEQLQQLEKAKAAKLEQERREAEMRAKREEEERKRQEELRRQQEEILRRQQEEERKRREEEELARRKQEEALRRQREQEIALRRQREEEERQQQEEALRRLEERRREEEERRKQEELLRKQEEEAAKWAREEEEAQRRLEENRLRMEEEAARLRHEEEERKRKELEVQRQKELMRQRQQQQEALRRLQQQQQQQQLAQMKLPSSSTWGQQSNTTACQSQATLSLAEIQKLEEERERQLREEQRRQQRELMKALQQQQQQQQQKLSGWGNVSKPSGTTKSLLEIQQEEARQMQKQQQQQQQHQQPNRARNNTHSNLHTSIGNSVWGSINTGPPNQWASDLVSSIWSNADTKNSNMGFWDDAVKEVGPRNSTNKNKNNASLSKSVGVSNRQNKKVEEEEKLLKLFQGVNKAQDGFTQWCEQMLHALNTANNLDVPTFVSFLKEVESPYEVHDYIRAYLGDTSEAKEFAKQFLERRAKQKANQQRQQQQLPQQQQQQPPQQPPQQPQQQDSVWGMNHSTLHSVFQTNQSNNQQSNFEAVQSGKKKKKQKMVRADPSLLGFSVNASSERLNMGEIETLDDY
inactive: [1] 0.013 | [2] 0.057 | [3] 0.024 | [4] 0.03 | [5] -0.033 | [6] 0.05 | [7] -0.006 | [8] -0.086 | [9] -0.043 | [10] -0.009

EPN2 (UniProt O95208)
inactive: [1] -0.007 | [2] -0.037 | [3] -0.009 | [5] 0.055 | [6] 0.165 | [7] -0.036 | [8] 0.065 | [9] -0.027 | [10] 0.093
active: [4] -0.407

FBXO9 (UniProt Q9UK97)
Chain of UniProt Q9UK97 (Q9UK97 whole entry, looked up): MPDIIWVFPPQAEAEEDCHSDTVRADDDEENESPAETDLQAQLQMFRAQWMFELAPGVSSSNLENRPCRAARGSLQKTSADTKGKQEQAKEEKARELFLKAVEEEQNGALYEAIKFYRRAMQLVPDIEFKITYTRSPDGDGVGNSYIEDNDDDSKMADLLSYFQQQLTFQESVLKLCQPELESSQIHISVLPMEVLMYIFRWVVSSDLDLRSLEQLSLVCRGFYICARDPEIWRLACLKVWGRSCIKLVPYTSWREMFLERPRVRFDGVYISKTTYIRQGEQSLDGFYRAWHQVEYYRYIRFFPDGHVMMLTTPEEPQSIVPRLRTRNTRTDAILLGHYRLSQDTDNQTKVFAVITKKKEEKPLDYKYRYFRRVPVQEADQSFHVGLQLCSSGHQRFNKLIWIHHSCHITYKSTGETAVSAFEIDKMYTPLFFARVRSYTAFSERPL
inactive: [1] -0.334 | [2] -0.107 | [3] -0.023 | [4] 0.08 | [5] -0.012 | [6] -0.141 | [7] 0.041 | [8] 0.044 | [9] 0 | [10] -0.104

EFCAB14 (UniProt O75071)
inactive: [1] -0.051 | [2] -0.058 | [3] 0.006 | [4] 0.037 | [5] 0.022 | [6] 0.064 | [7] 0.086 | [8] 0.011 | [9] -0.002 | [10] -0.084

GAMT (UniProt Q14353)
inactive: [1] 0.02 | [2] -0.028 | [3] 0 | [4] 0.02 | [5] 0.082 | [6] 0.002 | [7] -0.02 | [8] 0.09 | [9] 0.062 | [10] -0.046

DUS3L (UniProt Q96G46)
inactive: [1] -0.009 | [2] -0.02 | [3] -0.027 | [4] 0.202 | [5] -0.022 | [6] -0.081 | [7] 0.009 | [8] -0.018 | [9] 0.093 | [10] -0.097

EXOC5 (UniProt O00471)
inactive: [1] -0.012 | [2] 0.017 | [3] -0.067 | [4] 0.055 | [5] -0.027 | [6] -0.202 | [7] 0.025 | [8] 0.027 | [9] -0.033 | [10] 0.003

EXTL2 (UniProt Q9UBQ6)
inactive: [1] -0.071 | [2] -0.282 | [3] 0.032 | [4] -0.138 | [5] -0.001 | [6] 0.106 | [7] 0.028 | [8] 0.058 | [9] -0.02 | [10] -0.006

EXOC4 (UniProt Q96A65)
inactive: [1] -0.038 | [2] 0.018 | [3] -0.044 | [4] 0.011 | [5] 0.024 | [6] -0.165 | [7] -0.028 | [8] -0.023 | [9] -0.056 | [10] 0.015

FTSJ1 (UniProt Q9UET6)
inactive: [1] 0.01 | [2] -0.002 | [3] -0.051 | [4] 0.051 | [5] -0.009 | [6] -0.088 | [7] -0.064 | [8] 0.03 | [9] 0.041 | [10] -0.052

FDFT1 (UniProt P37268)
inactive: [1] -0.037 | [2] -0.018 | [3] 0.062 | [4] -0.045 | [5] 0.19 | [6] 0.207 | [7] -0.004 | [8] 0 | [9] 0.018 | [10] 0.01

GBF1 (UniProt Q92538)
inactive: [1] -0.015 | [2] -0.023 | [3] -0.064 | [4] -0.026 | [5] -0.002 | [6] -0.108 | [7] 0.014 | [8] -0.006 | [9] -0.043 | [10] 0.049

DYNC1I2 isoform 2 (UniProt Q13409)
inactive: [1] 0.029 | [2] 0.078 | [3] -0.031 | [4] 0.096 | [5] 0.015 | [6] -0.132 | [7] 0.001 | [8] -0.011 | [9] -0.041 | [10] -0.012

FREM2 (UniProt Q5SZK8)
Chain of UniProt Q5SZK8 (Q5SZK8 whole entry, looked up): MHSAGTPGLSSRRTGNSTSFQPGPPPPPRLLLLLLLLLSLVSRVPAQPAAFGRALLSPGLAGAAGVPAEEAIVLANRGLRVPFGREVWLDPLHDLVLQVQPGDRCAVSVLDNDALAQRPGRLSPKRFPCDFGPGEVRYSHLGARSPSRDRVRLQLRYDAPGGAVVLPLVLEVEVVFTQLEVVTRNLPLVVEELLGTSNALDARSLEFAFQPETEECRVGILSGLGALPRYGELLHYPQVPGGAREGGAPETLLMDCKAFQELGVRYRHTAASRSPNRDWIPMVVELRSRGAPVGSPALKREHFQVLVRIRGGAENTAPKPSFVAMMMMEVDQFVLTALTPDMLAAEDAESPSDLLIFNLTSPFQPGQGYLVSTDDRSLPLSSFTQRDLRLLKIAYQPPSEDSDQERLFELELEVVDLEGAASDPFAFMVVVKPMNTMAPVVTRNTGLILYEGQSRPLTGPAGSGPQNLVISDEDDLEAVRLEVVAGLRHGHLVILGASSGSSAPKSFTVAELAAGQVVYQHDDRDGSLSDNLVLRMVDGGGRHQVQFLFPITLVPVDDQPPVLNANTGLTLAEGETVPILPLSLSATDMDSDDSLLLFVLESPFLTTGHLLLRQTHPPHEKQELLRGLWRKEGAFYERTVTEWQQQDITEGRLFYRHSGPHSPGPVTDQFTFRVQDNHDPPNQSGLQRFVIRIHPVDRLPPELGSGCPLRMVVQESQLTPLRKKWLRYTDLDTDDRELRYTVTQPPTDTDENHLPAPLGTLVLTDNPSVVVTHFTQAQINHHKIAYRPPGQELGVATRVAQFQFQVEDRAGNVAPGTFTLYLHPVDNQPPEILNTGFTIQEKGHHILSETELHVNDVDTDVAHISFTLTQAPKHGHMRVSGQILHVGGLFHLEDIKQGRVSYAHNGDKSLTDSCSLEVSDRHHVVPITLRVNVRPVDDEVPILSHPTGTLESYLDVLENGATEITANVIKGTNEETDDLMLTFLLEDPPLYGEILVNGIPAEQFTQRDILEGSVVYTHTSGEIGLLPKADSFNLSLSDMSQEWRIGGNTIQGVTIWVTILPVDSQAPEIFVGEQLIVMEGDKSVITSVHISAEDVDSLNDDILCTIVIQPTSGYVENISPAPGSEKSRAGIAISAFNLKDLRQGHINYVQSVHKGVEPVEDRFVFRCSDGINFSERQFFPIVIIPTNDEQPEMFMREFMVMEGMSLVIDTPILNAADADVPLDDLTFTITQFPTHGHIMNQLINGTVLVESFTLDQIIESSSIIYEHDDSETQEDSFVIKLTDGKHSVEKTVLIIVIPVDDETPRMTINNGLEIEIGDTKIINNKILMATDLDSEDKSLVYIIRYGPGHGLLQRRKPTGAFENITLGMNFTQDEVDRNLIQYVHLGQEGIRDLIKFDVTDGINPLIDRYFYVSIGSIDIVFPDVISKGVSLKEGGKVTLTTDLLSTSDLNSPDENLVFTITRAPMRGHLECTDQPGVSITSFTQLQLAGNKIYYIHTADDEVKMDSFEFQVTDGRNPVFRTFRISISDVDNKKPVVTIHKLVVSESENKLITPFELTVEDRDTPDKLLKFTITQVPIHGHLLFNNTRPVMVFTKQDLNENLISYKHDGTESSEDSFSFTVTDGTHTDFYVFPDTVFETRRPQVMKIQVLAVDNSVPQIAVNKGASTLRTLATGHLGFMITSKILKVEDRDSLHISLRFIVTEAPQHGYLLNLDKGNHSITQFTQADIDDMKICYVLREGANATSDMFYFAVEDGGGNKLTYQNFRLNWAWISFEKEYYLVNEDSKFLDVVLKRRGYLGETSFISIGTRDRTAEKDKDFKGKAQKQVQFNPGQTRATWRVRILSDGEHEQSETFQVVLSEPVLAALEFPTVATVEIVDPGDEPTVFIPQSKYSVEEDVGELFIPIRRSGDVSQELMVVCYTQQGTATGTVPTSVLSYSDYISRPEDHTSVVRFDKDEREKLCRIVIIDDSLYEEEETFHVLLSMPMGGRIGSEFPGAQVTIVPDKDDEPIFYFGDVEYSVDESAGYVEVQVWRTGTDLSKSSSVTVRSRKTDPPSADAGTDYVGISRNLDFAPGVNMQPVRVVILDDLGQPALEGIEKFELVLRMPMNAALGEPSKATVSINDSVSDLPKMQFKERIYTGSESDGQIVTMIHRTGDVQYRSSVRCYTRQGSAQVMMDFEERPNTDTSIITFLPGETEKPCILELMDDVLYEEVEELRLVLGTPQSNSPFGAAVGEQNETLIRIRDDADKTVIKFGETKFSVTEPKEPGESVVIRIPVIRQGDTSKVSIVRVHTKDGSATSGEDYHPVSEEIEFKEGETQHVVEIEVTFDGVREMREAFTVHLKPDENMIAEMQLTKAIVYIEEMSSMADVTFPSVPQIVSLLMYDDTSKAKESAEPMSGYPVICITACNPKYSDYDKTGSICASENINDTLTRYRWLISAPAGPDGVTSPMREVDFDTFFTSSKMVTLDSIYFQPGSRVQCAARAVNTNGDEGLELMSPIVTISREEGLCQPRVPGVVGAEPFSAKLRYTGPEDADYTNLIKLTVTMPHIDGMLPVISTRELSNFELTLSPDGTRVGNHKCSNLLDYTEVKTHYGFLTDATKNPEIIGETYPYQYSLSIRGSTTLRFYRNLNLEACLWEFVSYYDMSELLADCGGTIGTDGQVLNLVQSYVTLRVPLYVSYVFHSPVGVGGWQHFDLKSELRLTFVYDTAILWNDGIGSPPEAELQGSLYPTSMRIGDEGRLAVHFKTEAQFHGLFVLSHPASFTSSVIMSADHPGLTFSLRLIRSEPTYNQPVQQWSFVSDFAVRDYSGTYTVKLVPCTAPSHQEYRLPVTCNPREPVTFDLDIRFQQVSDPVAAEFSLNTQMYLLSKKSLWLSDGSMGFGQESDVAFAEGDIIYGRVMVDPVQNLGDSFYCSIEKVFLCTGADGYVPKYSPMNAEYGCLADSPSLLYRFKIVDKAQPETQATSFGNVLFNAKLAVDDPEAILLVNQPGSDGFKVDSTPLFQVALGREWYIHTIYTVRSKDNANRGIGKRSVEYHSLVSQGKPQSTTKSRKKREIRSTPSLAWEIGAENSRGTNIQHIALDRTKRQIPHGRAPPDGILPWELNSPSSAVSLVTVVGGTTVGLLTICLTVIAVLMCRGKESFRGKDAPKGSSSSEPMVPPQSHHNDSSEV
active: [4] -0.318
inactive: [1] -0.077 | [2] 0.046 | [3] -0.095 | [5] 0.06 | [6] 0.172 | [7] 0.104 | [8] 0.07 | [9] -0.135 | [10] 0.218
